The supplement of paper PMC11417369
± gives the standard deviation of the averaged measurements. Whole data set: some 25,000 sequences, median “ln(normalized median fluorescence intensity)” near 8.6, cut for the highest 2% near 10. Only a selection was taken, and the highest values are over-represented in it overall.

The sequences below were run on PfAP2-EXP AP2 domain (GST-tagged) (assay: gcPBM binding intensity (ln(normalized median fluorescence intensity)); higher = stronger DNA binding).
In short: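 GST-tagged P. falciparum DNA-binding domains, expressed in E. coli (about 25 μg on average), were applied for 1 h to an Agilent 4 × 180k array of primer-extended double-stranded 36-bp intergenic genomic probes plus negative controls. The binding buffer was 1× PBS with 1% milk, 0.2 mg/ml BSA, 0.5% salmon testes DNA and 0.03% Triton X-100. Bound protein was detected with Alexa488 anti-GST antibody and scanned at 488 nm. Binding intensity is the highest Masliner-normalised natural-log median intensity across replicate spots of either probe orientation.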

“TTATTTATTTATTGTTGTACACAAAATGATTCTTAA [XGTACX_site6480]” and “TTATATAACACGGGGAGGACACAAGAAATAAAGAGC [XGTACX_site2148]” are within error of each other in “gcPBM binding intensity (ln)” value: 8.7 ± 0.2 for the first, 9.13 ± 0.29 for the second.

First: AATGATTTTGATTAACGTACGTACAAATATATATAT [XGTACX_site6604]
Second: AAAATTATATATTATAGTACATAAAATTTTGATATA [XGTACX_site994]
The “gcPBM binding intensity (ln)” value of the first is higher: 9.31 ± 0.057 for the first, 8.39 ± 0.35 for the second.

Going from “ATTTTGATAACCGTACGTACATATATATATATATAT [XGTACX_site6605]” to “AAATAGAGAAATACAAGTACATATCAAACCAATCTA [XGTACX_site2756]”, the “gcPBM binding intensity (ln)” value falls from 10.3 ± 0.35 to 8.52 ± 0.42.

“TTATACACCTTTCATTGTACATATAATTTATATTCT [XGTACX_site8685]” and “TATTACATTGTTGAATGTACTCATTTAAAATTTATA [XGTACX_site7987]” are within error of each other in “gcPBM binding intensity (ln)” value: 8.95 ± 0.33 for the first, 8.34 ± 0.38 for the second.

“ATAATACGAATTTGTAGTACATTTATAATAACATGA [XGTACX_site2614]” and “TATATAATACGAATTTGTACATATTAAATAAATTAT [XGTACX_site93]” are within error of each other in “gcPBM binding intensity (ln)” value: 8.37 ± 0.17 for the first, 8.41 ± 0.37 for the second.

First: TATATATATATATATATAATACGAATTTGTAGTACA [TGCATGCA_negctrl_site224]
Second: AATTATATTTGAAATACACACATAAAAACCATATAG [CACACA_site7598]
The “gcPBM binding intensity (ln)” value of the first is higher: 10.2 ± 0.16 for the first, 8.89 ± 0.51 for the second.

First: ATGTAAATACATATATGTACACAAATATATATATAT [XGTACX_site3537]
Second: TCATACATGTATATGTGTACATATAATGTATATTCC [XGTACX_site6082]
The “gcPBM binding intensity (ln)” value of the first is higher: 9.8 ± 0.35 for the first, 8.3 ± 0.3 for the second.

“AATATATTCCACATGTGTACATATATATATATATAT [XGTACX_site8006]” and “TATATATATATATGTACACACATATATACCTTTCAT [CACACA_site2679]” are within error of each other in “gcPBM binding intensity (ln)” value: 10.3 ± 0.24 for the first, 10.1 ± 0.27 for the second.

Compared with “ACACACATATATACATGTACATATATATATATATAT [XGTACX_site451]”, “ACACATACATACATATGTACATATATACATATATAC [XGTACX_site5559]” is lower in “gcPBM binding intensity (ln)” value: 10.1 ± 0.3 for the first, 8.84 ± 0.26 for the second.

Compared with “TATATATATATATATGTACACACATATATACCTTTC [CACACA_site8854]”, “TCACACATATATTCATGTACATATTAATATTTCCAT [XGTACX_site5387]” is lower in “gcPBM binding intensity (ln)” value: 10.2 ± 0.26 for the first, 8.85 ± 0.44 for the second.

Going from “TATATATATTTATGTACACACATATATACCTTTCAT [CACACA_site5479]” to “ACATACACATATACATGTACATATATATATATATAT [XGTACX_site5082]”, the “gcPBM binding intensity (ln)” value rises from 8.74 ± 0.23 to 10.2 ± 0.2.

Going from “ACACATATATAAATATGTACATATATATATATACAT [XGTACX_site1595]” to “GTAAATACACATATGTGTACATATATATATATATAT [XGTACX_site3696]”, the “gcPBM binding intensity (ln)” value rises from 8.61 ± 0.23 to 10.2 ± 0.35.

“AAAAAAATATATATTACACACATATATACCTATATA [CACACA_site5688]” and “TATATCTGTATCATTACACACATGTATACTTATTTG [CACACA_site6134]” are within error of each other in “gcPBM binding intensity (ln)” value: 8.18 ± 0.47 for the first, 8.74 ± 0.43 for the second.

“TTACGATTATACAAAAGTACATGTATTACACAATAT [XGTACX_site5138]” and “TACAAAAAAAGATGATGTACAATGAAAAATAAGAAA [XGTACX_site5840]” are within error of each other in “gcPBM binding intensity (ln)” value: 8.6 ± 0.33 for the first, 9.18 ± 0.37 for the second.

Compared with “TATTATAATTAATATACACACGCTTATATATATATA [CACACA_site75]”, “TAATTGTAGACATGCACACACAAATATTATATATGT [CACACA_site845]” is lower in “gcPBM binding intensity (ln)” value: 9.93 ± 0.3 for the first, 8.72 ± 0.45 for the second.

“TAATGAAATATACAGAGTACATTCTGTATATAGGAT [XGTACX_site7691]” and “ATATTTACCACTGTATGTACATATATAAAATATATC [XGTACX_site6373]” are within error of each other in “gcPBM binding intensity (ln)” value: 8.46 ± 0.3 for the first, 8.81 ± 0.18 for the second.

Compared with “CTTGAAAGATTTTATTGTACTCATAAGATACATTTC [XGTACX_site3178]”, “TATATATATACATATTGTACATGTGTATATTTTTTT [XGTACX_site361]” is higher in “gcPBM binding intensity (ln)” value: 8.31 ± 0.36 for the first, 8.93 ± 0.042 for the second.

Compared with “TGTATACGCATATGTACACACATATATATGTATATG [CACACA_site3087]”, “TATATATATATATATTGTACACATACATGTAGTTTT [XGTACX_site4848]” is higher in “gcPBM binding intensity (ln)” value: 8.65 ± 0.16 for the first, 10.2 ± 0.29 for the second.

“ATATATATATATATATGTACACATATATTTCTTTTC [XGTACX_site3443]” and “ATATATATATATATATGTACACATATACGCTTTTTC [XGTACX_site3838]” are within error of each other in “gcPBM binding intensity (ln)” value: 10 ± 0.47 for the first, 10.3 ± 0.28 for the second.

First: AGTTTATAGTGATATTGTACATATATATATATATAT [XGTACX_site572]
Second: TATTATAGTATATATTGTACATATATATATTTTTTA [XGTACX_site8831]
The “gcPBM binding intensity (ln)” value of the first is higher: 10.2 ± 0.66 for the first, 8.35 ± 0.37 for the second.

Compared with “TATATAGTTTATATTTGTACATATAGACATTTATAA [XGTACX_site6414]”, “TACATTGTATACATATGTACACATATATATATATAT [XGTACX_site6174]” is higher in “gcPBM binding intensity (ln)” value: 8.23 ± 0.3 for the first, 10.1 ± 0.4 for the second.

“AAAATGTACTTTTTCTAAAGAGTAATGATGCTTGAT [CACACA_negctrl_site1124]” and “ATATGATAAATTATATGTACTTAAAATATATTATAA [XGTACX_site5904]” are within error of each other in “gcPBM binding intensity (ln)” value: 8.52 ± 0.45 for the first, 8.26 ± 0.18 for the second.

Going from “TATATATATATATATGCACACATTTATACAATTTTA [CACACA_site2986]” to “TCCTTTTTTTTTTATGCACACACAATTATACATTCC [CACACA_site9287]”, the “gcPBM binding intensity (ln)” value falls from 10.2 ± 0.3 to 9.06 ± 0.4.

Going from “CATATTTTATTATATACATGCAATTTTAATATATAT [TGCATGCA_site544]” to “TATATATATATATATACATGCATATTTTTTATTTTT [TGCATGCA_site464]”, the “gcPBM binding intensity (ln)” value rises from 8.59 ± 0.25 to 10.3 ± 0.31.

Compared with “CTTTTTTTTTTATGCACACACAATTATACATTCCTT [CACACA_site3877]”, “TATATATATATATATACATGCATACAATTTTATGAG [TGCATGCA_site466]” is higher in “gcPBM binding intensity (ln)” value: 9.08 ± 0.37 for the first, 10.2 ± 0.29 for the second.

“TATAATAATAATTATACATGCATGAATATTTATATG [TGCATGCA_site811]” and “AACAGACATAGACACACACACATATATTTATTTATA [CACACA_site7571]” are within error of each other in “gcPBM binding intensity (ln)” value: 8.86 ± 0.16 for the first, 8.64 ± 0.4 for the second.

“TATATACATGCATATACACACATATATTTATTTATA [CACACA_site6327]” and “TATTCATGCATATACACACACATATATTTATATTTT [CACACA_site7786]” are within error of each other in “gcPBM binding intensity (ln)” value: 8.7 ± 0.33 for the first, 8.77 ± 0.35 for the second.

First: TATTTATATAGACACACACACATATATTTATATTTT [CACACA_site7240]
Second: GTTATTTATAGACACACACACATGCATGCACATATA [CACACA_site6204]
The “gcPBM binding intensity (ln)” value of the first is lower: 8.52 ± 0.45 for the first, 10.2 ± 0.39 for the second.

“GCATAACCTTTATATTGTACATATACCTTTATTGTT [XGTACX_site6046]” was tested, and the “gcPBM binding intensity (ln)” value was 9.16 ± 0.45.
